Measured values taken from PubChem BioAssay AID1159580 (chemical genetic matrix, 2015).
Screen size: about 5,500 compounds; about 2,000 (36%) were called active. Roughly 18% stayed inconclusive and do not appear here. Cut-off read from the data, not from the text of the source: active = normalized growth mostly below about 0.91 (no sharp cut-off); inconclusive = no clear call, values can overlap the other calls; inactive = mostly above about 0.92. Some of the results follow.

Test: chemical genetic growth profiling, strain panel (AID 1159580);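 note: tested at 20 µM; growth read once vehicle control cultures reached saturation at 30 °C; 1 = growth at the plate median or of vehicle wells; lower values mean less growth of the strain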
Conditions: growth OD

Measured: normalized growth

Cc1cc(O)cc(O)c1C(=O)O
inactive: S. cerevisiae deletion strains, locus YJR066W, strain TOR1, hits give low values 1.01 | S. cerevisiae deletion strains, locus YJR075W, strain HOC1, hits give low values 1.01 | S. cerevisiae deletion strains, locus YKL009W, strain mrt4, hits give low values 0.964 | S. cerevisiae deletion strains, locus YKL068W, hits give low values 0.992 | S. cerevisiae deletion strains, locus YKL085W, strain MDH1 (second series), hits give low values 1 | S. cerevisiae deletion strains, locus YKL085W, strain MDH1, hits give low values 1 | S. cerevisiae deletion strains, locus YKL160W, strain elf1, hits give low values 0.994 | S. cerevisiae deletion strains, locus YKL190W, strain CNB1, hits give low values 0.978 | S. cerevisiae deletion strains, locus YKR001C, strain vps1, hits give low values 1.01 | S. cerevisiae deletion strains, locus YKR026C, strain gcn3, hits give low values 1.02 | S. cerevisiae deletion strains, locus YKR091W, strain srl3, hits give low values 1.01 | S. cerevisiae deletion strains, locus YLL001W, strain dnm1, hits give low values 0.992 | S. cerevisiae deletion strains, locus YLL026W, hits give low values 1.02 | S. cerevisiae deletion strains, locus YLL041C, strain sdh2, hits give low values 1.03 | S. cerevisiae deletion strains, locus YLR027C, strain aat2, hits give low values 1.03 | S. cerevisiae deletion strains, locus YLR039C, strain RIC1, hits give low values 1.19 | S. cerevisiae deletion strains, locus YLR058C, strain SHM2, hits give low values 1.02 | S. cerevisiae deletion strains, locus YLR102C, strain apc9, hits give low values 1.01 | S. cerevisiae deletion strains, locus YLR113W, strain HOG1, hits give low values 1.09 | S. cerevisiae deletion strains, locus YLR221C, strain rsa3, hits give low values 1.04 | S. cerevisiae deletion strains, locus YLR258W, strain gsy2, hits give low values 1.04 | S. cerevisiae deletion strains, locus YLR262C, strain YPT6 (second series), hits give low values 1.04 | S. cerevisiae deletion strains, locus YLR268W, strain sec22, hits give low values 1.04 | S. cerevisiae deletion strains, locus YLR320W, strain mms22, hits give low values 1.03 | S. cerevisiae deletion strains, locus YLR330W, strain CHS5, hits give low values 1.01 | S. cerevisiae deletion strains, locus YLR342W, strain FKS1 (second series), hits give low values 1.02 | S. cerevisiae deletion strains, locus YLR342W, strain FKS1, hits give low values 1.03 | S. cerevisiae deletion strains, locus YLR357W, strain rsc2, hits give low values 1.01 | S. cerevisiae deletion strains, locus YLR370C, strain arc18, hits give low values 1.01 | S. cerevisiae deletion strains, locus YLR371W, strain rom2, hits give low values 0.987 | S. cerevisiae deletion strains, locus YLR384C, strain iki3, hits give low values 1.03 | S. cerevisiae deletion strains, locus YLR418C, strain cdc73, hits give low values 1.02 | S. cerevisiae deletion strains, locus YML016C, strain PPZ1, hits give low values 1.01 | S. cerevisiae deletion strains, locus YML032C, strain rad52, hits give low values 0.99 | S. cerevisiae deletion strains, locus YML120C, strain ndi1, hits give low values 1.01 | S. cerevisiae deletion strains, locus YML124C, strain tub3, hits give low values 0.989 | S. cerevisiae deletion strains, locus YMR058W, strain fet3, hits give low values 1.03 | S. cerevisiae deletion strains, locus YMR078C, strain ctf18, hits give low values 1 | S. cerevisiae deletion strains, locus YMR125W, strain sto1, hits give low values 1 | S. cerevisiae deletion strains, locus YMR129W, hits give low values 1 | S. cerevisiae deletion strains, locus YMR205C, strain PFK2, hits give low values 1 | S. cerevisiae deletion strains, locus YMR223W, strain ubp8, hits give low values 0.978 | S. cerevisiae deletion strains, locus YMR231W, strain pep5, hits give low values 1.01 | S. cerevisiae deletion strains, locus YMR307W, strain GAS1, hits give low values 1.19 | S. cerevisiae deletion strains, locus YNL067W, strain RPL9B, hits give low values 0.991 | S. cerevisiae deletion strains, locus YNL071W, strain lat1, hits give low values 1.01 | S. cerevisiae deletion strains, locus YNL153C, strain GIM3, hits give low values 0.998 | S. cerevisiae deletion strains, locus YNL183C, strain NPR1, hits give low values 1.01 | S. cerevisiae deletion strains, locus YNL209W, strain ssb2, hits give low values 1 | S. cerevisiae deletion strains, locus YNL233W, strain BNI4, hits give low values 1.04 | S. cerevisiae deletion strains, locus YNL248C, strain rpa49, hits give low values 1.03 | S. cerevisiae deletion strains, locus YNL250W, strain rad50, hits give low values 0.905 | S. cerevisiae deletion strains, locus YNL271C, strain bni1, hits give low values 0.98 | S. cerevisiae deletion strains, locus YNL298W, strain CLA4, hits give low values 1.01 | S. cerevisiae deletion strains, locus YNL307C, strain MCK1, hits give low values 1 | S. cerevisiae deletion strains, locus YNL322C, strain KRE1 (second series), hits give low values 1 | S. cerevisiae deletion strains, locus YNR049C, strain mso1, hits give low values 1.02 | S. cerevisiae deletion strains, locus YNR052C, strain pop2, hits give low values 1 | S. cerevisiae deletion strains, locus YOL012C, strain htz1 0.732 | S. cerevisiae deletion strains, locus YOL147C, strain pex11, hits give low values 0.988 | S. cerevisiae deletion strains, locus YOR001W, strain rrp6, hits give low values 1.02 | S. cerevisiae deletion strains, locus YOR061W, strain CKA2, hits give low values 1.02 | S. cerevisiae deletion strains, locus YOR069W, strain VPS5, hits give low values 1.01 | S. cerevisiae deletion strains, locus YOR070C, strain gyp1, hits give low values 1.02 | S. cerevisiae deletion strains, locus YOR080W, strain dia2, hits give low values 1.02 | S. cerevisiae deletion strains, locus YOR083W, strain WHI5, hits give low values 0.989 | S. cerevisiae deletion strains, locus YOR106W, strain vam3, hits give low values 0.98 | S. cerevisiae deletion strains, locus YOR136W, strain idh2, hits give low values 0.991 | S. cerevisiae deletion strains, locus YOR144C, strain elg1, hits give low values 0.996 | S. cerevisiae deletion strains, locus YOR184W, strain ser1, hits give low values 1.09 | S. cerevisiae deletion strains, locus YOR231W, strain MKK1, hits give low values 1.11 | S. cerevisiae deletion strains, locus YOR265W, strain rbl2, hits give low values 1.01 | S. cerevisiae deletion strains, locus YOR270C, strain vph1, hits give low values 1.07 | S. cerevisiae deletion strains, locus YOR290C, strain snf2, hits give low values 1 | S. cerevisiae deletion strains, locus YOR316C, strain cot1, hits give low values 0.977 | S. cerevisiae deletion strains, locus YPL051W, strain arl3, hits give low values 0.986 | S. cerevisiae deletion strains, locus YPL055C, strain LGE1, hits give low values 1.09 | S. cerevisiae deletion strains, locus YPL078C, strain atp4, hits give low values 0.997 | S. cerevisiae deletion strains, locus YPL106C, strain sse1, hits give low values 0.986 | S. cerevisiae deletion strains, locus YPL240C, strain hsp82, hits give low values 1.01 | S. cerevisiae deletion strains, locus YPL241C, strain CIN2, hits give low values 0.999 | S. cerevisiae deletion strains, locus YPL256C, strain CLN2, hits give low values 1.09 | S. cerevisiae deletion strains, locus YPR119W, strain clb2, hits give low values 0.981 | S. cerevisiae deletion strains, locus YPR141C, strain kar3, hits give low values 0.973 | S. cerevisiae deletion strains, locus YPR163C, strain tif3, hits give low values 1 | S. cerevisiae deletion strains, locus YPR167C, strain met16, hits give low values 0.996 | S. cerevisiae deletion strains, strain wtn01, hits give low values 1.02 | S. cerevisiae strains, strain wild type, hits give low values 1.03
